# Only some compounds are listed: those with a hit (about 19% of all), similar ones and a draw of the others.
# KB-V1 MDR tox: qHTS assay for MDR1-selective chemotherapeutics: Primary screen using the drug-selected MDR subline cells KB-V1 | KB-V1 MDR cells viability, CellTiter-Glo, 72 h | Potency, µM (top dose mostly 46.1 µM), most hits filed as cytotoxic | 3.4% of 400,000 active | AID 1347076, 2019; further: nearly all actives have a fitted effect of over 60% in size
#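 KB-V1 cells (P-gp-expressing MDR subline of KB-3-1) in phenol-red-free DMEM with 10% FBS were exposed to library compounds over a concentration series for 72 h at 37 degrees C. Viability read by CellTiter-Glo luminescence; concentration-effect curves fitted after normalization.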
# HT1080 IDH1KD tx: qHTS for induction of synthetic lethality in tumor cells producing 2HG: qHTS for the HT-1080-IDH1KD cell line. AID 686971, 2013. HT-1080 IDH1 knockdown viability, ATP luminescence, 48 h. Potency, µM (titrated, usually from 46.1 µM), for inactives: at the top dose activity, negative = toxicity, actives largely listed as cytotoxic. 2% of 360,000 active;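 further: 0% = DMSO wells and -100% = cell-free medium wells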
#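 Luminescent ATP read-out (CellTiter-Glo, 10 min at room temperature) after 48 h compound exposure at 37 °C gave viability of IDH1-knockdown HT-1080 cells. Activity was normalised to DMSO and cell-free wells, then fitted as concentration-response curves.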
# KB-3-1 cytotox: qHTS assay for MDR1-selective chemotherapeutics: Primary screen using the parental adenocarcinoma cell KB-3-1; KB-3-1 viability, CellTiter-Glo ATP luminescence, 72 h; Potency, µM (series often up to 46.1 µM), usual class: cytotoxic; 1.4% of 400,000 active; AID 1347075, 2019; further: nearly all actives have a fitted effect of over 60% in size
#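 Here the drug-naive KB-3-1 line serves as comparator for MDR sub-line selectivity; cells received compound titrations, 72 h at 37 °C, then CellTiter-Glo readout.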
# TDP1 cell CPT: qHTS for Inhibitors of human tyrosyl-DNA phosphodiesterase 1 (TDP1): qHTS in cells in presence of CPT; chicken DT40 Tdp1-/-;hTDP1 cells + 20 nM CPT, ATP luminescence, 48 h; Potency, µM (highest dose often 46.2 µM), for the others: at the highest dose activity change, negative = growth inhibition, usual class: inhibitors; 12% of 420,000 active; AID 686979, 2013; further: nearly all actives have a fitted effect of over 55% in size
#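 Chicken DT40 Tdp1-/- cells stably complemented with human TDP1 were seeded at 400 cells/well in medium containing 20 nM camptothecin, exposed to pin-transferred compounds, and grown at 37 °C for at least 48 hr. Viability was read as ATP luminescence.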
# TDP1 cell noCPT: qHTS for Inhibitors of human tyrosyl-DNA phosphodiesterase 1 (TDP1): qHTS in cells in absence of CPT. Potency, µM (doses to about 46.2 µM), inactives show at the top dose activity change, negative = growth inhibition, most hits filed as inhibitors. DT40 Tdp1-/- hTDP1 cells, no CPT, ATP luminescence, 48 h. AID 686978, 2013. 15% of 420,000 active; further: nearly all actives have a fitted effect of over 55% in size
#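 No-CPT arm: Tdp1-/-;hTDP1 DT40 cells (400/well) plus compounds, incubated ≥48 hr at 37 °C. Readout CellTiter-Glo luminescence.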
# HT1080NT lethal: qHTS for induction of synthetic lethality in tumor cells producing 2HG: qHTS for the HT-1080-NT fibrosarcoma cell line; HT-1080-NT fibrosarcoma viability, CellTiter-Glo ATP luminescence, 48 h; Potency, µM (highest dose often 46.1 µM), inactives show at the top dose activity, negative = less viability, hits mostly cytotoxic; 1.6% of 360,000 active;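 further: NT is the 2HG producing partner of a matched IDH1 knockdown line; 0% = DMSO-treated cells and -100% = media-only wells without cells; nearly all actives have a fitted effect of over 55% in size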
#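 Viability by CellTiter-Glo luminescence after 48 h compound exposure at 37C of HT-1080-NT cells (750/well, RPMI, 5% FBS). % activity scaled between DMSO wells and medium-only wells, then curve-fitted and categorized by curve class.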
# * marks the source's active call; other numbers are inactive results; i = inactive; ? = inconclusive; . = no result shown; [ ] = dose if it differs, or a comment. The call rests on the fitted dose curve; in most records, active means well fitted curve in the direction sought with a large enough effect; inconclusive means small, poorly fitted or top-dose-only effect, or another doubt; inactive means no such curve, though single readings can be large; an effect the other way counts as inactive or inconclusive. Unless noted, on the % scale 0 is the no-effect control and ±100 the full control effect; potency means the concentration at half of the fitted maximal effect.
SMILES,KB-V1 MDR tox,HT1080 IDH1KD tx,KB-3-1 cytotox,TDP1 cell CPT,TDP1 cell noCPT,HT1080NT lethal
CC(C)CCn1c(=O)c2sccc2n2c(CCCC(=O)Nc3ccc(F)c(Cl)c3)nnc12,.,.,.,-15%,?,.
CC(c1nc2ccccc2[nH]1)n1c(=O)c(-c2cccnc2)nc2ccccc21 (configuration not stated),i,25%,?,23µM*,?,5%
Cc1ccc(Cl)cc1N(C)C(=O)c1cc2ccc3cccnc3c2[nH]1,.,.,.,6.5µM*,8.2µM*,.
CCCCCCC(=O)OCC(=O)c1ccc2c(c1)NC(=O)CO2,i,13%,?,8.2µM*,13µM*,2%
O=c1c2c3nc4ccccc4nc3n(/N=C/c3ccccn3)c2ncn1-c1ccccc1,?,?,i,2.6µM*,?,5.8µM*
Cc1ccc(CSc2ncc(Cl)c(C(=O)Oc3ccc(F)cc3)n2)cc1,.,.,.,-23%,-5%,.
COc1cc(CN2CCC(Cc3ccccc3)CC2)cc([N+](=O)[O-])c1O,i,-1%,i,0%,17%,-1%
Cc1ccc(CN2CCC(CO)(CC3CCCCO3)CC2)o1 (configuration not stated),i,13%,i,16%,-2%,7%
O=C(O)C1CCN(c2ncc(-c3ccc4c(c3)OCCCO4)s2)CC1,i,.,i,.,.,.
CC(=O)C1CCC2C(CCC3=CC(=O)CCC32)C1 (configuration not stated),?,6%,?,-1%,?,8%
COc1cc(C(CCN2CCCC2)c2c(OC)cc(OC)c3c(C)cc(=O)oc23)cc(OC)c1OC (configuration not stated),i,0%,i,13µM*,23µM*,-7%
CC(=O)c1cc(-c2ccccc2)n(CC(=O)NC(C)(C)C)c1C,i,0%,i,-2%,-4%,2%
Cc1cccc(CCN2C(N(C)C)=NC[C@@H]2CC(C)C)c1,?,-17%,i,?,?,-14%
Cc1ccc(C2=NOC(=O)/C2=C\C=C\c2ccccc2)cc1,?,13µM*,?,4.6µM*,4.6µM*,9.2µM*
Nc1nonc1C(=O)NCCNCc1c(OCc2ccccc2F)ccc2ccccc12,i,10µM*,?,11µM*,11µM*,?
COc1ccc(CNCCNC(=O)c2nonc2N)cc1OC,i,2%,i,-1%,-19%,2%
CCCCc1nnc(NC(=O)CN(C)S(=O)(=O)c2ccc(C)cc2)s1,i,1%,i,0%,6%,11%
O=C(Nc1ccc2c(c1)OCO2)C1Cc2c(-c3cccnc3)ccnc2O1 (configuration not stated),i,2%,i,-23%,?,17%
N#C/C(N=Nc1ccccc1O)=N\Nc1ccccc1O,?,9.2µM*,16µM*,21µM*,23µM*,21µM*
COc1ccccc1C1OC(c2cccc([N+](=O)[O-])c2)=NN1C(C)=O (configuration not stated),i,17%,i,2%,-27%,14%
Cc1oc2ncn(CC(C)C)c(=O)c2c1C(=O)N1CCN(c2ccc(F)cc2)CC1,i,.,i,-22%,-26%,.
CC1CCN(c2nc3ccc(C(=O)NCCCN4CCCCC4)cc3s2)CC1,i,?,i,?,23µM*,?
CC(C)C(=O)N1CCN(c2ccc(NC(=O)COc3ccccc3[N+](=O)[O-])cc2)CC1,18µM*,?,?,15µM*,18µM*,?
COc1ccc2c(CC(=O)Nc3ccc(C)cc3)coc2c1,i,.,i,?,-21%,.
Cc1ccc(S(=O)(=O)N2CCOCC2)cc1NC(=O)CSc1nnc2cc(C)c3ccccc3n12,?,-12%,i,?,23µM*,-1%
SMILES,KB-V1 MDR tox,HT1080 IDH1KD tx,KB-3-1 cytotox,TDP1 cell CPT,TDP1 cell noCPT,HT1080NT lethal
COc1cccc(Nc2ncc3nc(-c4cc(F)cc(F)c4)c(=O)n(CCC#N)c3n2)c1,.,.,.,12µM*,16µM*,.
CCN1CCN(c2cc(C)c3cc(NC(=O)c4cncc(Br)c4)ccc3n2)CC1,?,-4%,i,?,?,-10%
CCCCCCCCCCCCCCCCn1cc[n+](CC(C)=O)c1,i,-16%,8.2µM*,0.65µM*,1.3µM*,?
Cc1ccccc1CNC(=O)c1oc2c(c1C)-c1nn(Cc3ccc(Cl)cc3)cc1CC2,.,.,.,?,16µM*,.
CCOc1ccccc1N(CC)C(=O)c1cc2c(=O)n(CC)c3ccccc3c2s1,21µM*,.,?,15µM*,16µM*,.
Cc1ccc2cn[nH]c2c1[N+](=O)[O-],i,6%,i,31%,6%,4%
Nc1cccc(C(=O)Nc2ccc3nc(-c4cccnc4)[nH]c3c2)c1,i,3%,i,-21%,-8%,6%
Cc1ccc(N=Cc2nc(/C=C/c3cccc([N+](=O)[O-])c3)oc2O)cc1,16µM*,7%,i,?,?,22%
COc1cccc(NS(=O)(=O)c2ccc3[nH]cc(C(=O)NC4CC4)c(=O)c3c2)c1,?,?,?,-27%,?,?
Cc1cc(C)cc(N2CCn3c2nc2c3c(=O)n(Cc3ccc(Cl)cc3)c(=O)n2C)c1,.,.,.,-3%,-6%,.
COc1cc(OC)c(NC(=O)C2CCN(S(=O)(=O)c3ccc4c(c3)oc(=O)n4C)CC2)cc1Cl,?,.,i,-6%,0%,.
O=C1CN(S(=O)(=O)c2cc(C(=O)O)ccc2Cl)c2ccccc2N1,i,14%,i,15%,-14%,14%
COc1cccc(/C=N/n2c(-c3ccco3)nc3ccccc3c2=O)c1,2.6µM*,-1%,i,?,18µM*,-9%
Cc1ccc(CNC(=O)c2c(-c3ccccc3Cl)noc2C)o1,i,.,i,?,?,.
COc1ccc(C(=O)Nc2ccc(OCC(F)(F)C(F)F)c(C(F)(F)F)c2)cc1OC,?,?,?,11µM*,11µM*,?
O=C(N/N=C/c1ccccc1O)c1cc[n+]([O-])cc1,i,?,i,15µM*,29µM*,-18%
N/C(=N\S(=O)(=O)c1cccs1)c1ccccc1,i,-4%,i,-6%,-16%,-2%
Cc1ccc(C)c(NC(=O)CSc2nnc(NC(=O)C3CC3)s2)c1,i,-4%,i,-5%,-11%,-3%
O=C(O)CCNc1nc(C(F)(F)F)nc2ccccc12,i,-15%,i,-5%,-19%,-2%
